Bioassay records (PubChem)
Hits are enriched below; roughly 1.7% of the tested compounds scored in any of these assays.
KCNH2 3.1 block: KCNH2 3.1 (human) potassium channel inhibition; 340,000 tested, 0.95% active; U2OS KCNH2 3.1, thallium flux FluxOr; stronger effect = lower value; activity change, % (tested at about 1.8 µM);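 active = maximum activity change below -70%; inconclusive = maximum activity change from -70% to -50%; inactive = maximum activity change above -50%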;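 also: thallium influx rate constant from kinetic fluorescence after stimulation buffer; % is scaled to controls: 0 for no effect and ±100 for the full control effect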
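Thallium flux read-out: FluxOr dye with Red40 quencher in HBSS/HEPES, 45 min at RT. Rate constants from kinetic reads were normalized to positive and negative DMSO controls. Cells: U2OS virally expressing the 3.1 isoform.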
TRPML1 blocker: human mucolipin-1 channel inhibition | Q9GZU1 | TRPML1-inducible cells, Ca2+ dye fluorescence, FDSS; stronger effect = lower value; inhibition of EC80 agonist-evoked calcium signal | activity change, negative = inhibition, % (concentration not given with the values) | 390,000 tested, 0.02% active | AID 624415; in the data active = activity change below about -50%; inconclusive = between about -30% and that limit;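 also: stimulus is agonist 54-4 at its EC80 concentration; % is scaled to controls: 0 for no effect and ±100 for the full control effect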
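Tet-induced TRPML1-DL cells loaded with Ca8 no-wash calcium dye were read kinetically on FDSS. Compound addition was followed by EC80 agonist 54-4 (4 uM final); inhibition was read over 110 s.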
TRHR ag: TRH receptor (human) agonism | P34981 | TRHR cells, calcium flux fluo-8, FDSS agonist mode | activation, % at 2 µM | 360,000 tested, 0.18% active; in the data active = activation above about 30%; also: 0% is about no effect
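Agonist-mode FDSS calcium read (Ex 480/Em 530, 1 s cycles) in 1536-well TRHR cells with fluo-8 dye, after 10-cycle baseline and 23 nL compound addition; TRH at EC20 (10 nM final) added afterwards for the enhancer phase.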
TRHR enhancer: TRH receptor (human) allosteric enhancement | enhancement, % at 2 µM | TRHR cells, fluo-8 calcium fluorescence, EC20 TRH enhancement | P34981 | 360,000 tested, 0.66% active; in the data active = enhancement above about 30%; also: 0% is about no effect
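Enhancer read-out: after compound pinning and an initial kinetic agonist-mode read, an EC20 of TRH (10 nM final) was injected and fluo-8 calcium signal (Ex 480/Em 530) followed at 1 s/cycle for 100 cycles in TRHR-expressing cells.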
TRPML1 agonist: human mucolipin-1 channel agonism; TRPML1-expressing cells, Ca2+ dye fluorescence, FDSS; activation, % (test concentration not listed); 410,000 tested, 0.12% active; AID 624414; in the data active = activation above about 50%; inconclusive = mostly about 30% to 49%; also: 0% is about no effect
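Calcium fluorescence on an FDSS kinetic reader gave the read-out. Tet-induced TRPML1-DL cells were plated overnight, dye-loaded (Ca8 with quencher, 45-90 min, room temperature, dark), then read 110 s after compound addition, and again 110 s after 4uM final 54-4 (EC80).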
KCNH2 WT inh: inhibitors of human wildtype KCNH2 potassium channel. Q12809. U2OS, BacMam KCNH2, thallium flux FluxOr; stronger effect = lower value. activity change, % at 1.84 µM. 340,000 tested, 0.37% active;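 active = maximum activity change below -70%; inconclusive = maximum activity change between -70% and -50%; inactive = maximum activity change above -50%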; also: % is scaled to controls: 0 for no effect and ±100 for the full control effect
Target sequence (Q12809 whole entry, looked up): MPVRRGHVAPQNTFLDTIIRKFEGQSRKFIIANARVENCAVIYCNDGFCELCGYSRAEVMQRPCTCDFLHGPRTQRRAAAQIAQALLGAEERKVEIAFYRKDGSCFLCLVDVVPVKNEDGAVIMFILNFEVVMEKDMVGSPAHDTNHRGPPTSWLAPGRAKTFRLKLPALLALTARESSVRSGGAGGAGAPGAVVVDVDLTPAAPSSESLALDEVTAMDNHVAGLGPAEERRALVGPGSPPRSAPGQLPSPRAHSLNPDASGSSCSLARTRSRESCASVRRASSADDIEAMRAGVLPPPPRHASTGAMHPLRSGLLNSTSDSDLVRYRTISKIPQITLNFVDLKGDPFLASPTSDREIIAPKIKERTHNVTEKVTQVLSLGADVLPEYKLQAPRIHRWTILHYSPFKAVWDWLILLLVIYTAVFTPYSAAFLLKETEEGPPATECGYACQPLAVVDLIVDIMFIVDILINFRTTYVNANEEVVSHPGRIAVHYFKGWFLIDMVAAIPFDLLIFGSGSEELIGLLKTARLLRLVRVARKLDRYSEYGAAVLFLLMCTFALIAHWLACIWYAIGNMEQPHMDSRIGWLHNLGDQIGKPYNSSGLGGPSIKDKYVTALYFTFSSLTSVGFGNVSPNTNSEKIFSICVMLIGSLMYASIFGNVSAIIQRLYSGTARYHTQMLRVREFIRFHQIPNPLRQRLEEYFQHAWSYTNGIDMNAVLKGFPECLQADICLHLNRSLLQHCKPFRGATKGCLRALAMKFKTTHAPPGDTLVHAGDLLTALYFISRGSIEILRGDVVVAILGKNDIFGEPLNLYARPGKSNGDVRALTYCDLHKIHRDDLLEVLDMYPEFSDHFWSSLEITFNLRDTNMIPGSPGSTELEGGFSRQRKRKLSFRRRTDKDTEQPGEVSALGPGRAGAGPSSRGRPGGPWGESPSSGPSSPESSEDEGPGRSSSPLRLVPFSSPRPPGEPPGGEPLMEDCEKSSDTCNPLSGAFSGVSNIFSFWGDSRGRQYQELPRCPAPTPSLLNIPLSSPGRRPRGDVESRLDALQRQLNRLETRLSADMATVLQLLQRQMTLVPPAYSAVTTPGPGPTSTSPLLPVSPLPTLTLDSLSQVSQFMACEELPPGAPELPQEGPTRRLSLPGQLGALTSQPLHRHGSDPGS
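U2OS cells were transduced with wild-type KCNH2 virus (2.03 x 10^8 / mL) for 4 h at room temperature, then cultured overnight at 37 C. Thallium flux was read with FluxOr dye. Rate constants were normalized to DMSO controls.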
* = called active by the depositor; ? = inconclusive; · = no result shown.

SMILES	KCNH2 3.1 block	TRPML1 blocker	TRHR ag	TRHR enhancer	TRPML1 agonist	KCNH2 WT inh
NCC(=O)c1ccc(Br)cc1	·	·	·	·	0	·
Cc1ccc(OP(=O)(NCc2ccccc2)Oc2ccc(C)cc2)cc1	-87*	-1	3	3	2	-12
Cc1ccc(-n2c(/C=C\c3ccc(F)c(F)c3)nc3ccccc3c2=O)c(C)c1	·	0	0	-2	-1	·
Cc1ccc2c(c1)CC1(CN2C)C(=O)NC(=O)N(c2ccccc2C)C1=O (configuration not stated)	4	8	0	5	0	-9
O=P(Oc1ccccc1)(Oc1ccccc1)C(O)c1ccccc1 (configuration not stated)	3	18	0	-2	-1	6
COc1ccccc1-n1c(/C=C/c2ccccc2)nc2ccccc2c1=O	·	9	1	5	3	·
c1cc2c(cc1[C@H]1OCC3C1CO[C@@H]3c1ccc3c(c1)OCO3)OCO2 (some centres not stated)	-70*	19	·	·	1	18
C[C@H]1CCCC=CC2C[C@H](O)C[C@@H]2[C@H](O)C=CC(=O)O1 (some centres not stated)	·	·	·	·	0	·
O=C1NC(=O)C(=Cc2csc3ccccc23)C(=O)N1	-180*	-5	1	-5	-1	-209*
Cc1ccccc1CN1C(=O)CN=C(c2ccccc2)c2cc(Cl)ccc21	·	20	4	-1	3	·
Nc1c(C(=O)Nc2ccc(Br)cc2F)sc2nc3c(cc12)N1CCC3CC1	·	3	-4	5	2	·
Cc1cc(Cl)ccc1C(=O)C1CCCN(C2CCSCC2)C1 (configuration not stated)	-87*	-9	-1	2	0	-34
O=[N+]([O-])c1ccc(NCc2ccc(Cl)cc2)c2ccncc12	11	3	1	6	0	-2
CCN(CC)CCNCC(=O)Nc1ccc(Cl)cc1C(=O)c1ccccc1	-95*	-2	0	-2	0	-87*
CCOc1ccc(CN2CCN(C(=O)Cc3ccccc3)CC2)cc1	0	-1	1	3	0	-7
COc1ccccc1N1C(=O)NC(=O)C2(Cc3cc(C)ccc3N(C)C2)C1=O (configuration not stated)	0	-3	0	1	-1	-124*
CN1/C(=C\C=C2C(=O)NC(=S)NC2=O)C(C)(C)c2ccccc21	-27	-18	175*	6	117*	-28
NCC(=O)c1cccc([N+](=O)[O-])c1	·	·	·	·	0	·
COc1ccccc1-n1c(/C=C/c2ccc(O)cc2)nc2ccccc2c1=O	-16	30	1	39*	3	-4
CCCCCn1c(=O)c(C(=O)NCc2ccncc2)c(O)c2ccccc21	-13	-6	0	29	0	-75*
COC1=C(C)C(=O)c2c(c(COC(N)=O)c3n2C[C@@H]2[C@@H]3N2C)C1=O (some centres not stated)	·	·	·	·	0	·
O=P(Oc1ccccc1)(Oc1ccccc1)C(Nc1ccccc1)c1ccccc1 (configuration not stated)	-70*	21	0	-9	1	3
COC(=O)C1=C(c2ccc(Cl)c(C(F)(F)F)c2)C[C@@H]2CC[C@H]1N2C(=O)NCc1cc(C)oc1C(F)(F)F	-89*	42	1	-3	1	-11
COc1cc(/C=C/c2nc3ccccc3c(=O)n2-c2ccccc2O)ccc1O	0	-24	36*	10	7	7
Cn1cc(C=C2C(=O)NC(=O)NC2=O)c2ccccc21	-11	-4	-1	-1	-1	-14
SMILES	KCNH2 3.1 block	TRPML1 blocker	TRHR ag	TRHR enhancer	TRPML1 agonist	KCNH2 WT inh
Fc1ccccc1N1CCN(Cc2c(F)cccc2F)CC1	25	-8	-1	37*	2	20
COc1cc(/C=C/c2nc3ccccc3c(=O)n2-c2cccc(O)c2)ccc1O	-5	-12	7	-1	1	-8
O=C(NCC1=C(c2ccc3ccccc3c2)C[C@@H]2CC[C@H]1N2Cc1ccco1)c1ccncc1	-31	2	·	·	0	16
O=[N+]([O-])c1ccc(N2CCCCC2)c2ncccc12	0	33	-1	-11	0	-2
CS(=O)(=O)c1ccc(C2=C(CNC(=O)c3cccs3)[C@H]3CC[C@@H](C2)N3Cc2ccco2)cc1	-94*	·	·	·	·	-41
CN1CCN(CC(=O)Nc2ccc([N+](=O)[O-])cc2C(=O)c2ccccc2)CC1	-110*	-7	0	4	0	-103*
O=C(CN1CCOCC1)NCC(=O)Nc1ccc(Br)cc1C(=O)c1ccccc1	-3	-4	0	-1	0	-8
CS(=O)(=O)c1ccc(C2=C(CNC(=O)c3cccs3)[C@H]3CC[C@@H](C2)N3Cc2ccccc2)cc1	-1	5	·	·	0	?
C=C1C=C(C(F)F)n2ncc(C(=O)NCc3ccccc3F)c2N1	·	·	·	·	-1	·
C[C@@H](C1CC[C@@]2(O)C3=CC(=O)[C@@H]4C[C@@H](O)[C@@H](O)C[C@]4(C)[C@H]3CC[C@]12C)[C@H](O)CCC(C)(C)O (some centres not stated)	·	43	·	·	1	·
O=[N+]([O-])c1ccc(N2CCCCCC2)c2nonc12	?	-21	142*	15	110*	-25
O=C(c1cc(F)ccc1F)C1CCCN(Cc2cc(Cl)ccc2O)C1 (configuration not stated)	-20	11	0	34*	3	25
CCOc1ccc(CN(CCc2ccc3c(c2)OCO3)Cc2ccc(OC)c(Br)c2)cc1	·	-12	1	-10	0	·
O=C(NCC1=C(c2ccc3ccccc3c2)C[C@@H]2CC[C@H]1N2Cc1ccco1)c1ccc([N+](=O)[O-])cc1	-99*	34	·	·	0	-41
CCOc1ccc(CN(CCc2ccc3c(c2)OCO3)Cc2cccc(Br)c2)cc1	·	-4	-1	0	1	·
O=[N+]([O-])c1ccc(NCc2ccccc2)c2nonc12	-43	-17	215*	-28	77*	?
O=C(c1ccc(C(F)(F)F)cc1)C1CCCN(C2CCSCC2)C1 (configuration not stated)	-36	6	-1	-7	1	-38
O=C(CCl)c1ccc(O)c(O)c1	·	·	·	·	-1	·
COc1ccc(-c2nc(CN3C(=O)CN=C(c4ccccc4)c4ccccc43)c(C)o2)cc1	·	-12	0	3	-1	·
CN(C)CCCNCC(=O)Nc1ccc(Cl)cc1C(=O)c1ccccc1	-14	16	-1	-4	0	-10
CCOC(=O)C1CCN(Cc2ccc(Cl)nc2)CC1	-3	9	0	-2	0	-74*
